The source of these data is PubChem BioAssay (EPA / NIEHS).

Inconclusive results are not listed. Calls of active or inactive are those of the source. The calls were made as follows: active = hit-call score of the fitted dose curve at least 0.9, where 1 is the maximum; inconclusive = response in the unintended direction; inactive = score below 0.9.

Sequence of Estrogen receptor (Homo sapiens) (P03372 whole entry, looked up): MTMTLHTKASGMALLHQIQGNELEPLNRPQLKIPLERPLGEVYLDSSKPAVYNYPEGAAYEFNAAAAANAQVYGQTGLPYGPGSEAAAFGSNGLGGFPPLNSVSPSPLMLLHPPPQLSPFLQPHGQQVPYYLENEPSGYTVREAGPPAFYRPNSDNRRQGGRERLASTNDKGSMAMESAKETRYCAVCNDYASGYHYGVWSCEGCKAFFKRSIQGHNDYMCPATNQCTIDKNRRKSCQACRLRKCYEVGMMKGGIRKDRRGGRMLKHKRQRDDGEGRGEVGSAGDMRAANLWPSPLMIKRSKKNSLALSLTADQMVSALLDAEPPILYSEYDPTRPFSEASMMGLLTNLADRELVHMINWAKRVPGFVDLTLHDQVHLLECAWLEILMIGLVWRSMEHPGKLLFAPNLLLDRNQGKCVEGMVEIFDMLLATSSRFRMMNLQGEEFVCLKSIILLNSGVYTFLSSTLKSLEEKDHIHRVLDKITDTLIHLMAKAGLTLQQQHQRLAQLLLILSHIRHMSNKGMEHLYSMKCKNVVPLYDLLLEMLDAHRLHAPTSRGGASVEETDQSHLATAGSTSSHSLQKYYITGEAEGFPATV

This test deals with Estrogen receptor (Homo sapiens) (UniProt P03372). The test can be described thus: NVS_NR_hER: NovaScreen (NVS) Nuclear Receptor Binding Assay for human Estrogen Receptor (ER) (AID 2283348). Here is the method:
NVS_NR_hER is a biochemical, single-readout assay that uses extracted gene-proteins from MCF7 in a cell-free assay. Measurements were taken 18 hours after chemical dosing in a 96-well plate.NVS_NR_hER is one of one assay component(s) measured or calculated from the NVS_NR_hER assay. It is designed to make measurements of radioligand binding, a form of binding reporter, as detected with scintillation counting signals by Lysate-based radiodetection technology.Data from the assay component NVS_NR_hER was analyzed into 1 assay endpoint. This assay endpoint, NVS_NR_hER, was analyzed in the positive analysis fitting direction relative to DMSO as the negative control and baseline of activity. Using a type of binding reporter, loss-of-signal activity can be used to understand changes in the binding as they relate to the gene ESR1. Furthermore, this assay endpoint can be referred to as a primary readout, because the performed assay has only produced 1 assay endpoint. To generalize the intended target to other relatable targets, this assay endpoint is annotated to the nuclear receptor intended target family, where the subfamily is steroidal.
Binding assays used specific radioligands (tritiated, iodinated) with non-radioactive competitive displacement ligands in agonist or antagonist protocols (as indicated) and various reference compounds and inhibitors to titrate specific binding to receptors and transporters. Most enzyme assays (CYPs, kinases, phosphatases, proteases, HDACs) used recombinant protein and specific substrates (fluorescence mostly, some colorimetric and radioactive) and inhibitors, followed by a biochemical separation of substrate and product. All assays for the biochemical HTS were initially run in duplicate at a single concentration (10 uM for CYP450 assays and 25 uM for all others). […] Each assay was run with positive and negative controls, and concurrent controls on every plate. The follow-up (secondary) screen tested active chemical-pairs in concentration series, as well as a few additional assays not tested in the primary screen, some selected negative inactives, and several cases re-run in the concentration series for confirmatory purposes.
Take `CC[C@H]1CC[C@H](NCc2cc3c(cc2OC)[C@H]2C[C@H]2C(=O)N3C)[C@H](c2ccccc2)N1`: the result was inactive. The entry for `CC(C)=CCCC(C)CCO` (configuration not stated) is “inactive”; for `CC(C)=CCCC(C)=CC=O` it is “inactive”; for `C=CCCCCCCCCC(=O)O` it is “inactive”.

Regarding `CCC(C)(C)C(=O)O[C@H]1C[C@@H](C)C=C2C=C[C@H](C)[C@H](CC[C@@H]3C[C@@H](O)CC(=O)O3)[C@H]21`, the compound was classed as inactive.

As to `Cn1c(=O)cc(Oc2ccc(F)cc2F)c2cnc(NCC(C)(C)O)nc21`, the call was inactive. Then `Cn1cnc([N+](=O)[O-])c1Sc1ncnc2nc[nH]c12`, with “inactive”; and `CCOC(=O)COc1ccc2c(c1)CC(NCC(O)c1cccc(Cl)c1)CC2` (configuration not stated), with “inactive”; and `O=P(OC(CCl)CCl)(OC(CCl)CCl)OC(CCl)CCl`, with “inactive”. The entry for `COc1cccc(-c2ccc(/C=C\CN3CCCCCC3)cc2Cl)c1` is “inactive”.

Turning to `Nc1ccc(Nc2ccccc2)cc1`, the compound was called inactive. The entry for `COc1ccc2sc(C(=O)Nc3nnn[nH]3)c(OC(C)C)c2c1` is “inactive”.
